Binding signal data for 1 sequence are collected here from patent US20060193821, “Aptamers to the human IL-12 cytokine family and their use as autoimmune disease therapeutics” (published 2006).

The target of this assay is IL-12 (human, p35/p40 heterodimer) (Homo sapiens, UniProt P29459;P29460 SEQ:57-253,SEQ:23-328). Description: competition; fold specificity for IL-23 over IL-12; 250 nM IL-12, saturation re-analysis of competition data. The settings on record: G4; XNA; deoxy A and G, 2'-OMe C and U. The procedure: Several of the minimized constructs from the dRmY Selection 2 were also assayed in a competition format in which cold aptamer was titrated and competed away trace ³²P ATP labeled aptamer In the competition assay, the [IL-23] was held constant, the [trace labeled aptamer] was held constant, and the [unlabeled aptamer] was varied. The KD was calculated by fitting the following equation to the data: Fraction aptamer bound=amplitude*([aptamer]/(KD+[aptamer]))+background binding.
Chain of IL-12 (human, p35/p40 heterodimer) (P29459 23-219, chain 1 of 2): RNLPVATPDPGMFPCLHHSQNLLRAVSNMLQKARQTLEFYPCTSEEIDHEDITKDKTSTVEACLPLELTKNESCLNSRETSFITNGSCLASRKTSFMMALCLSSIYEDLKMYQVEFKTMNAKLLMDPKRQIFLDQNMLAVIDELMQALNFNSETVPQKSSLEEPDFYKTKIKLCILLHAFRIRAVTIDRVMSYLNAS
Chain of IL-12 (human, p35/p40 heterodimer) (P29460 23-328, chain 2 of 2): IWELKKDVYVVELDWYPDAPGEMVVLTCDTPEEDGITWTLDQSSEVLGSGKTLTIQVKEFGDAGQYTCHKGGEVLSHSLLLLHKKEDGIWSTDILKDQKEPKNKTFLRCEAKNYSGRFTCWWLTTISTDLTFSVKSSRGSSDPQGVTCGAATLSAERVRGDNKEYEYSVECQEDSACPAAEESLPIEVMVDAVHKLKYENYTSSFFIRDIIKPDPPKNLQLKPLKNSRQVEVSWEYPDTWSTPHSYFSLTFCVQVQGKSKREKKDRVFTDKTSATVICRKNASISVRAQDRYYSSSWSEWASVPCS
The competitive binding data was re-analyzed in a saturation binding experiment where the concentration of ligand (aptamer) was varied and the concentration of receptor ([…]) was held constant and the [bound aptamer] was plotted versus the [total input aptamer].
Turning to ACAGGCAAGUAAUUGGGGAGUGCGGGCGGGGUGU, the binding signal worked out at 33 fold.
